Values joined by “and” are separate entries in the source; they are usually repeats but may differ in a detail not shown here. Equal values may be shown once. Records with an inconclusive call do not appear. Values without a mark were called inactive. Active and inactive are the calls of the source. Calls come from the whole dose curve; as a rule, active = well fitted cell-killing curve with a large enough effect; inconclusive = small, poorly fitted or top-dose-only effect; inactive = no such curve, though single readings can be large or run the other way.
Test: qHTS of pediatric cancer cell lines to identify multiple opportunities for drug repurposing: Primary screen for SK-N-MC cells (AID 1347093);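 for activity change, negative = cytotoxic: plate controls were DMSO neutral control for no effect and bortezomib for full effect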
Conditions: SK-N-MC viability, CellTiter-Glo luminescence, 48 h; series mostly up to 46 µM; activity change, negative = cytotoxic: at the top concentration
Summary of the method: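 Metabolically active cells were quantified by ATP-dependent luminescence (CellTiter-Glo, 15 min at room temperature) following 48 h treatment. Cells had been plated at 500-1,000 per well and settled for 5 h beforehand.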
Potency is the fitted concentration of half-maximal effect.

SMILES	activity change, negative = cytotoxic	Potency
NN=C(N)N	-7.31%	
CN1CCN(C(=O)O[C@H]2c3nccnc3C(=O)N2c2ccc(Cl)cn2)CC1	-16.5%	
CC1NCCOC1c1ccccc1 (stereo unspecified)	-21.2%	
CC(C)=CC1C(C(=O)OCc2cccc(Oc3ccccc3)c2)C1(C)C (stereo unspecified)	3.6%	
NCCc1cc(O)c(O)cc1O	-20.7%	
CCN(CC)C(=O)N[C@@H]1C=C2c3cccc4[nH]cc(c34)C[C@@H]2N(C)C1	-12.2%	
CCCC(C)(COC(N)=O)COC(=O)NC(C)C (stereo unspecified)		inactive
O=[N+]([O-])c1cc([As](=O)(O)O)ccc1O	27.5%	
COc1ccc(C(=O)c2c(C)n(CCN3CCOCC3)c3ccccc23)cc1	-21.2%	
CCC(C(N)=O)N1CCCC1=O (stereo unspecified)	-10.5%	
C=C1CC[C@@]2(O)[C@H]3Cc4ccc(O)c5c4[C@@]2(CCN3CC2CC2)[C@H]1O5	-5.59%	
Nc1ccncc1	-19.9%	
CC(C)NCC(O)c1ccccc1Cl (stereo unspecified)	3.82%	
CCCN1CCC[C@@H]2Cc3nc(N)ncc3C[C@H]21	-25.1%	
N[C@@H](Cc1ccc(N(CCCl)CCCl)cc1)C(=O)O		2.99 µM (active) and 2.35 µM (active)
CCCN1CCC[C@@H]2Cc3[nH]ncc3C[C@H]21	-7.19%	
CC(=O)[C@H]1CC[C@H]2[C@@H]3CC[C@H]4C[C@](C)(O)CC[C@]4(C)[C@H]3CC[C@]12C	1.35%	
Oc1cc(Cl)ccc1Oc1ccc(Cl)cc1Cl		27.9 µM (active)
N[C@@H](Cc1ccc(Oc2cc(I)c(O)c(I)c2)c(I)c1)C(=O)O	-5.26%	
Clc1cccc(N2CCNCC2)c1	-9.35%	
C#CCN(C)[C@H](C)Cc1ccccc1		inactive
